# Reference: the supplement of paper PMC3334620
# Over roughly 33,000 sequences, “E-score (-0.5 to 0.5)” has its median near -0.016; the highest 2% begin near 0.3. Many of the other results were omitted from the sample, so the highest values are more common in it than they were.
# Target: T1, Yer184c (UniProt P39961)
# T1 sequence: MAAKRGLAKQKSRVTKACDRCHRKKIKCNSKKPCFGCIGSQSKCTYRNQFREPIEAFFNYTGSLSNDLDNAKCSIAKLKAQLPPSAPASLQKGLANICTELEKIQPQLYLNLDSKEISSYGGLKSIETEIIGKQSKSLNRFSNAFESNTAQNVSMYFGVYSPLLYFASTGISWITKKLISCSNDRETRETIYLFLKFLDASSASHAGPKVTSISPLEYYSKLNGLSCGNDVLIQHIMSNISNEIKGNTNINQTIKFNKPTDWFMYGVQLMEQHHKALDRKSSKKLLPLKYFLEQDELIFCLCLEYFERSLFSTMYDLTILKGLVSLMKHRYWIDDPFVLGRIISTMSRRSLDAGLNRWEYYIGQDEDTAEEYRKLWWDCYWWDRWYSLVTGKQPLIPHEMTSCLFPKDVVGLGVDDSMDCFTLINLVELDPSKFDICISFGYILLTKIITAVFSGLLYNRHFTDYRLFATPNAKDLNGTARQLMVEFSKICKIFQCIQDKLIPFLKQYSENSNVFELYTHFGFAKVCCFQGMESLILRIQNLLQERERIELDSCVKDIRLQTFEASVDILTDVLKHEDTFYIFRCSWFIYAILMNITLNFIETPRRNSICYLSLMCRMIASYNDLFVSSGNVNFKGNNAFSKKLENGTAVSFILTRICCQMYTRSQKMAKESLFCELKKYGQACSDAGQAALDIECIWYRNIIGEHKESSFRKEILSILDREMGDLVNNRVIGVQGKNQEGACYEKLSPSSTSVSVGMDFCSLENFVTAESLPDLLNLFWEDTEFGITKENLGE
# Experiment: PBM E-score (8-mer binding enrichment) (E-score (-0.5 to 0.5)); higher = stronger / more preferred TF binding
# Conditions: protein concentration: 100 nM; construct: GST-full length
# Summary of the method: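 E-scores (a modified Wilcoxon-Mann-Whitney statistic) were assigned by the Universal PBM Analysis Suite to every ungapped eight-base word pooled with its reverse complement. The input came from universal all-10-mer Agilent arrays made double-stranded by primer extension and probed with GST-tagged yeast transcription factors at about 100-200 nM. Fluorescent anti-GST detected bound protein, and masliner normalised the scans.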
row,Sequence,PBM E-score
1,CAAACAGC,-0.0581
2,ATTTAGAC,0.121
3,GATCTCGA,0.115
4,CCCGGCGA,0.236
5,AGAACGGC,0.176
6,AATGCAAT,-0.256
7,GATATATA,0.349
8,CCCGAACC,0.0911
9,AGCTCGGC,0.316
10,ATTGTCCC,-0.0916
11,AATGGTTA,-0.0173
12,CCGGCACG,0.288
13,ACGGATCA,0.248
14,ATATATTC,0.319
15,CTAGAAAG,-0.0631
16,GCGGAAAC,0.0908
17,ACGGAACA,0.303
18,AGCTACCT,-0.0785
19,GCCGCCGA,0.264
20,ATCCGCGA,0.105
21,GGATAAAA,0.248
22,CATGCAAC,-0.00764
23,CTACGGAG,0.0895
24,GATCCGGC,0.354
25,AACCGGGA,0.188

row,Sequence,PBM E-score
1,CGGGGATA,0.0634
2,CAAAACCG,0.116
3,CAGCCTTA,-0.0157
4,CCTCCGAA,0.0955
5,ATTATCCA,0.0655
6,CGGATAAA,0.417
7,CAAGCGCA,0.0414
8,CAGCCGGA,0.392
9,CACCTCAG,-0.236
10,ATAATTAA,0.323
11,GTCCCACA,0.00972
12,GGTTCCGA,0.278
13,CCGGTCCG,0.338
14,ACCTCAAA,0.137
15,ACCTCCGG,0.357
16,CTGGCTAC,-0.13
17,AATCGGAG,0.216
18,TATATACA,0.164
19,CGGAGTAC,0.0421
20,CATTCCGC,-0.0761
21,GTTTAATA,0.155
22,GTCTTAAC,-0.122
23,AGATGGGA,-0.194
24,CACCCGGG,0.189
25,TCTCCGAA,0.325

row,Sequence,PBM E-score
1,CTCCGGGC,0.0789
2,CACGGAGC,0.14
3,CGCCGGAC,0.28
4,ATTATCCC,0.0672
5,CCCTAGAC,-0.189
6,ATTATCCG,0.36
7,CGTTCGGC,0.27
8,ATTGGCCA,-0.148
9,ATTTATAA,0.326
10,ACGGCGAT,0.188
11,AGTCCGAA,0.343
12,AATGCCTA,-0.0279
13,AACCCGGG,0.325
14,ATACGAAT,0.0699
15,ACAACCCG,0.0761
16,AAGGTGTA,-0.105
17,ATTCTGCA,0.124
18,AAGACCAA,0.052
19,CATAATAA,0.0808
20,GAGCCGAA,0.372
21,CCGCCGGA,0.316
22,CCGCGGCG,0.326
23,GGGAACCA,-0.222
24,AAGGTCGG,-0.018
25,AAGCGAGT,0.225

row,Sequence,PBM E-score
1,GGAGTAAA,0.134
2,CCCGCGGA,0.257
3,GATCGGGC,0.00638
4,TCGCACAA,-0.0958
5,TACCTCAA,-0.122
6,CCGTTCCA,0.0249
7,GCATTCCC,-0.182
8,TGCCGTAA,0.0109
9,CACCGAGA,-0.212
10,AGTTATGG,-0.0312
11,CCATAGAG,-0.11
12,ATATAAAA,0.278
13,AGCATTTA,0.0356
14,ACCGGATG,0.307
15,CGTCCGAA,0.239
16,AACCGGTC,0.229
17,AGGCCGTA,0.178
18,AGCCGAGA,0.326
19,ACGGAAGA,0.262
20,CGGACCAG,0.185
21,CTCCGGAC,0.328
22,GTTGGAGA,0.0278
23,GTACTACA,0.0564
24,ATGTGCCG,0.18
25,CTCAACAG,-0.0543

row,Sequence,PBM E-score
1,ATTTCCGA,0.359
2,GGATATTA,0.132
3,CCGGACAC,0.286
4,GTCGCCTA,-0.157
5,GAAAGCTA,0.00964
6,ATATTGGC,-0.0624
7,CTACCGAA,0.105
8,AAACAATA,0.282
9,AAGATTAT,0.106
10,AATATTAT,0.293
11,CTATAACA,-0.0394
12,CATGTGAA,-0.0476
13,TTCGGAAA,0.402
14,ACAGCCGC,-0.0252
15,ATATCCTA,-0.0362
16,ATTCCGAC,0.211
17,ATCCGGGC,0.363
18,CAAAGGGA,-0.166
19,GCGCCGCC,0.122
20,GCGGGACC,-0.0189
21,ACCCGGCG,0.198
22,TTCAAGAA,0.312
23,TATCCGCA,0.293
24,GGGTAGAA,-0.0545
25,ACCCTCGT,-0.116

row,Sequence,PBM E-score
1,GCCGAGCA,0.186
2,AATGGCCC,-0.247
3,GACACCTA,-0.129
4,GCCGGCGA,0.311
5,ATATATCA,0.115
6,ATTTCGTC,-0.0283
7,CGGAGCCG,0.309
8,CCGAATCC,0.322
9,TGACGGAA,0.17
10,CACACCGG,0.0348
11,ACAGCGGC,-0.0827
12,AACCCGGC,0.329
13,AACTCCGG,0.424
14,GGCGCCTA,-0.0826
15,CTCGGCAA,0.319
16,AGGCGGCA,-0.0565
17,AGTTGTAG,0.0893
18,ATATTCCA,0.16
19,CAAGGGTA,-0.254
20,AACGGAGA,0.107
21,CGGCACCG,0.346
22,ACGGCAGG,-0.117
23,CCTTCGGC,0.219
24,CCGACTTA,0.304
25,ATTTAGTC,0.133

row,Sequence,PBM E-score
1,CCGAAGAA,0.345
2,ATTGTTTC,0.324
3,ACCCGCGA,-0.0511
4,GTCGGATA,0.122
5,AACCGGAG,0.358
6,TCCTGCGA,0.00447
7,CGTTCGGA,0.342
8,CCAATTGG,0.041
9,CTATTGCC,-0.131
10,AAATCGGG,0.0884
11,AAAGCCGA,0.174
12,ATCTCCGC,0.14
13,CATCCGAG,0.212
14,TCCCCGGA,0.224
15,CCGGCGTA,0.313
16,AGGCGATA,-0.12
17,GAGCCCCA,-0.266
18,CAGTCTTA,-0.0806
19,CTAGGAGA,-0.0687
20,AAAAATAA,0.237
21,ACGGCCGT,0.176
22,ATTCGGAC,0.349
